Data reported in PubChem BioAssay (NCI).
About 79,000 compounds went through this panel and 15% of them were active in at least one assay; those are over-represented in the sample as a whole. Values without a mark were called inactive. The source made the active and inactive calls. Rule as the data show it: active = growth inhibition above about 70%; inactive = the rest.

How the values were obtained:
[1] = NCI Yeast Anticancer Drug Screen. Data for the rad52 strain (AID 147);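 also: 0% = growth of vehicle-treated control cultures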; details: S. cerevisiae rad52 mutant growth inhibition, stronger effect = higher value
Summary of the method: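 Measured: yeast growth inhibition. System: strain with a defined DNA damage repair alteration. Reference: vehicle-treated control cultures.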

[2] = NCI Yeast Anticancer Drug Screen. Data for the wt1 strain (AID 149);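 also: 0% = growth of vehicle-treated wt1 cultures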; details: S. cerevisiae wt1 strain (SPY 50644) growth inhibition, stronger effect = higher value
Summary of the method: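 wt1 yeast, compound-treated; % growth inhibition vs vehicle control.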

[3] = NCI Yeast Anticancer Drug Screen. Data for the rad50EPP+ strain (AID 151);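 also: 0% = growth of vehicle-treated control cultures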; details: S. cerevisiae rad50 mutant strain, stronger effect = higher value
Summary of the method: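 One strain with a rad50 alteration (rad50EPP+) was compound-treated, its growth then compared to that of vehicle controls.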

[4] = NCI Yeast Anticancer Drug Screen. Data for the rad50 strain (AID 155);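 also: 0% = growth of vehicle-only cultures of the same strain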; details: S. cerevisiae rad50 strain growth inhibition, stronger effect = higher value
Summary of the method: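 Genetically altered yeast (DNA repair pathway); compound treatment; growth inhibition vs vehicle ctrl.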

[5] = NCI Yeast Anticancer Drug Screen. Data for the mec2-1 strain (AID 157); details: S. cerevisiae mec2-1 strain, stronger effect = higher value
Summary of the method: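 Test agents were screened against the mec2-1 yeast strain, with defined DNA repair or cell cycle alteration. Growth was scored as inhibition against vehicle-only controls.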

[6] = NCI Yeast Anticancer Drug Screen. Data for the rad14 strain (AID 159);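 also: 0% = growth of vehicle-treated control cultures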; details: S. cerevisiae rad14 strain growth inhibition, stronger effect = higher value
Summary of the method: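 Test compounds were applied to a repair-deficient yeast strain. Its growth was then compared with that of cultures given vehicle alone, and inhibition was expressed relative to those controls.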

[7] = NCI Yeast Anticancer Drug Screen. Data for the sgs1 mgt1 strain (AID 161);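 also: 0% = growth of cultures given vehicle only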; details: S. cerevisiae sgs1 mgt1 strain, stronger effect = higher value
Summary of the method: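 Mutant yeast exposed to compound; growth scored against vehicle-only wells.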

[8] = NCI Yeast Anticancer Drug Screen. Data for the CLN2oe strain (AID 163);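 also: 0% = growth of vehicle-only control cultures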; details: S. cerevisiae CLN2oe strain, stronger effect = higher value
Summary of the method: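 Here, growth inhibition in a cell-cycle-altered yeast strain after compound exposure was quantified against vehicle control growth.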

[9] = NCI Yeast Anticancer Drug Screen. Data for the cln2 rad14 strain (AID 165);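 also: 0% = growth equal to vehicle treated cultures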; details: S. cerevisiae cln2 rad14 strain, stronger effect = higher value
Summary of the method: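 Growth of compound-exposed yeast (cln2 rad14 genotype) measured and expressed as inhibition relative to vehicle.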

[10] = NCI Yeast Anticancer Drug Screen. Data for the bub3 strain (AID 167); details: S. cerevisiae bub3 mutant strain, stronger effect = higher value
Summary of the method: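 Yeast carrying a defined mutation is treated with each compound, and growth is compared with that of vehicle-exposed cells to give inhibition.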

[11] = NCI Yeast Anticancer Drug Screen. Data for the wt2 strain (AID 169);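 also: 0% = growth of vehicle-treated yeast cultures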; details: S. cerevisiae wt2 strain growth inhibition, stronger effect = higher value
Summary of the method: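 Genetically defined yeast strains from a DNA-repair/cell-cycle panel were used. Compound-exposed yeast growth was measured, and the inhibition was calculated relative to vehicle treatment.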

[12] = NCI Yeast Anticancer Drug Screen. Data for the mlh1 strain (AID 171);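 also: 0% = growth of vehicle-treated control cultures of the same strain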; details: S. cerevisiae mlh1 strain growth inhibition, stronger effect = higher value
Summary of the method: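 Here the genetically defined yeast mutant is grown with each compound, and the extent to which its growth falls below that of vehicle-exposed cells is reported.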

[13] = NCI Yeast Anticancer Drug Screen. Data for the sgs1 strain (AID 173);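 also: 0% = growth of vehicle-only control cultures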; details: S. cerevisiae sgs1 mutant, stronger effect = higher value
Summary of the method: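 Relative growth inhibition, referenced to vehicle, was determined in a yeast strain with a defined alteration affecting DNA damage repair or cell cycle control after compound exposure.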

[14] = NCI Yeast Anticancer Drug Screen. Data for the rad18 strain (AID 177); details: S. cerevisiae rad18 mutant growth inhibition, stronger effect = higher value
Summary of the method: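 Screen uses a yeast strain with a defined lesion in DNA damage repair; compound effect is read as loss of growth compared to untreated vehicle cultures.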

[15] = NCI Yeast Anticancer Drug Screen. Data for the mlh1 rad18 strain (AID 175); details: S. cerevisiae mlh1 rad18 strain growth inhibition, stronger effect = higher value
Summary of the method: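 In this whole-cell yeast screen, a strain with altered DNA damage repair is challenged with compound, and its growth is measured against matched vehicle-treated controls.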

[16] = at 5.0 µM (retest, dose inferred, filed as 0.5)
[17] = at 50.0 µM (retest, dose inferred, filed as 5.0)

## O=C1CC(=O)N(C2CCCCC2)C(=O)N1c1ccccc1S(=O)(=O)Oc1ccccc1
[1]; at 1.2 µM
  growth inhibition: 1%
[1]; at 3.7 µM
  growth inhibition: 3%
[1]; at 11.0 µM
  growth inhibition: 4%
[1]; at 33.0 µM
  growth inhibition: 24%
[1]; at 100.0 µM
  growth inhibition: 64%
[2]; at 1.2 µM
  growth inhibition: 1%
[2]; at 3.7 µM
  growth inhibition: -5%
[2]; at 11.0 µM
  growth inhibition: -14%
[2]; at 33.0 µM
  growth inhibition: 12%
[2]; at 100.0 µM
  growth inhibition: 51%
[3]; at 1.2 µM
  growth inhibition: -22%
[3]; at 3.7 µM
  growth inhibition: -19%
[3]; at 11.0 µM
  growth inhibition: -16%
[3]; at 33.0 µM
  growth inhibition: 2%
[3]; at 100.0 µM
  growth inhibition: -49%
[4]; at 1.2 µM
  growth inhibition: -12%
[4]; at 3.7 µM
  growth inhibition: -3%
[4]; [16]
  growth inhibition: 66%
[4]; at 11.0 µM
  growth inhibition: -12%
[4]; at 33.0 µM
  growth inhibition: 5%
[4]; [17]
  growth inhibition: 99% (active)
[4]; at 50.0 µM
  growth inhibition: 38.6%
[4]; at 100.0 µM
  growth inhibition: 33%
[5]; at 1.2 µM
  growth inhibition: 11%
[5]; at 3.7 µM
  growth inhibition: 0%
[5]; [16]
  growth inhibition: 69%
[5]; at 11.0 µM
  growth inhibition: -18%
[5]; at 33.0 µM
  growth inhibition: 13%
[5]; [17]
  growth inhibition: 99% (active)
[5]; at 50.0 µM
  growth inhibition: 41%
[5]; at 100.0 µM
  growth inhibition: 36%
[6]; at 1.2 µM
  growth inhibition: -18%
[6]; at 3.7 µM
  growth inhibition: -22%
[6]; at 11.0 µM
  growth inhibition: -26%
[6]; at 33.0 µM
  growth inhibition: -18%
[6]; at 100.0 µM
  growth inhibition: 18%
[7]; [16]
  growth inhibition: 3%
[7]; [17]
  growth inhibition: 31%
[7]; at 50.0 µM
  growth inhibition: 54.4%
[8]; at 1.2 µM
  growth inhibition: 6%
[8]; at 3.7 µM
  growth inhibition: -1%
[8]; at 11.0 µM
  growth inhibition: 7%
[8]; at 33.0 µM
  growth inhibition: 43%
[8]; at 100.0 µM
  growth inhibition: 72% (active)
[9]; [16]
  growth inhibition: 60%
[9]; [17]
  growth inhibition: 80% (active)
[9]; at 50.0 µM
  growth inhibition: 68%
[10]; at 1.2 µM
  growth inhibition: -13%
[10]; at 3.7 µM
  growth inhibition: 0%
[10]; [16]
  growth inhibition: 25%
[10]; at 11.0 µM
  growth inhibition: 2%
[10]; at 33.0 µM
  growth inhibition: 7%
[10]; [17]
  growth inhibition: 42%
[10]; at 50.0 µM
  growth inhibition: 58.4%
[10]; at 100.0 µM
  growth inhibition: 32%
[11]; at 1.2 µM
  growth inhibition: 0%
[11]; at 3.7 µM
  growth inhibition: -33%
[11]; at 11.0 µM
  growth inhibition: -27%
[11]; at 33.0 µM
  growth inhibition: -3%
[11]; at 100.0 µM
  growth inhibition: 41%
[12]; at 1.2 µM
  growth inhibition: -10%
[12]; at 3.7 µM
  growth inhibition: -19%
[12]; at 11.0 µM
  growth inhibition: -11%
[12]; at 33.0 µM
  growth inhibition: 7%
[12]; at 100.0 µM
  growth inhibition: 46%
[13]; at 1.2 µM
  growth inhibition: -7%
[13]; at 3.7 µM
  growth inhibition: -5%
[13]; at 11.0 µM
  growth inhibition: -1%
[13]; at 33.0 µM
  growth inhibition: 20%
[13]; at 100.0 µM
  growth inhibition: 56%
[14]; at 1.2 µM
  growth inhibition: -15%
[14]; at 3.7 µM
  growth inhibition: -13%
[14]; at 11.0 µM
  growth inhibition: -19%
[14]; at 33.0 µM
  growth inhibition: -18%
[14]; at 100.0 µM
  growth inhibition: 12%

## Cc1cccc2c1N=C(C(F)(F)F)CC2=O
[1]; at 1.2 µM
  growth inhibition: 4%
[1]; at 3.7 µM
  growth inhibition: 7%
[1]; at 11.0 µM
  growth inhibition: 10%
[1]; at 33.0 µM
  growth inhibition: 20%
[1]; at 100.0 µM
  growth inhibition: 46%
[2]; at 1.2 µM
  growth inhibition: -2%
[2]; at 3.7 µM
  growth inhibition: -1%
[2]; at 11.0 µM
  growth inhibition: 2%
[2]; at 33.0 µM
  growth inhibition: 1%
[2]; at 100.0 µM
  growth inhibition: 31%
[3]; at 1.2 µM
  growth inhibition: 2%
[3]; at 3.7 µM
  growth inhibition: 3%
[3]; at 11.0 µM
  growth inhibition: 10%
[3]; at 33.0 µM
  growth inhibition: 33%
[3]; at 100.0 µM
  growth inhibition: 48%
[4]; at 1.2 µM
  growth inhibition: 9%
[4]; at 3.7 µM
  growth inhibition: 15%
[4]; [16]
  growth inhibition: -120%
[4]; at 11.0 µM
  growth inhibition: 23%
[4]; at 33.0 µM
  growth inhibition: 24%
[4]; [17]
  growth inhibition: 9%
[4]; at 50.0 µM
  growth inhibition: 43.7%
[4]; at 100.0 µM
  growth inhibition: 46%
[5]; at 1.2 µM
  growth inhibition: 2%
[5]; at 3.7 µM
  growth inhibition: 1%
[5]; [16]
  growth inhibition: -43%
[5]; at 11.0 µM
  growth inhibition: -5%
[5]; at 33.0 µM
  growth inhibition: 9%
[5]; [17]
  growth inhibition: 40%
[5]; at 50.0 µM
  growth inhibition: 35%
[5]; at 100.0 µM
  growth inhibition: 54%
[6]; at 1.2 µM
  growth inhibition: 3%
[6]; at 3.7 µM
  growth inhibition: -5%
[6]; at 11.0 µM
  growth inhibition: 0%
[6]; at 33.0 µM
  growth inhibition: 7%
[6]; at 100.0 µM
  growth inhibition: 39%
[7]; [16]
  growth inhibition: -44%
[7]; [17]
  growth inhibition: 65%
[7]; at 50.0 µM
  growth inhibition: 45%
[8]; at 1.2 µM
  growth inhibition: -5%
[8]; at 3.7 µM
  growth inhibition: -3%
[8]; at 11.0 µM
  growth inhibition: 3%
[8]; at 33.0 µM
  growth inhibition: 8%
[8]; at 100.0 µM
  growth inhibition: 43%
[9]; [16]
  growth inhibition: -49%
[9]; [17]
  growth inhibition: 45%
[9]; at 50.0 µM
  growth inhibition: 49.6%
[10]; at 1.2 µM
  growth inhibition: -2%
[10]; at 3.7 µM
  growth inhibition: -2%
[10]; [16]
  growth inhibition: -61%
[10]; at 11.0 µM
  growth inhibition: -1%
[10]; at 33.0 µM
  growth inhibition: 1%
[10]; [17]
  growth inhibition: 33%
[10]; at 50.0 µM
  growth inhibition: 25%
[10]; at 100.0 µM
  growth inhibition: 37%
[11]; at 1.2 µM
  growth inhibition: -2%
[11]; at 3.7 µM
  growth inhibition: -2%
[11]; at 11.0 µM
  growth inhibition: -1%
[11]; at 33.0 µM
  growth inhibition: 6%
[11]; at 100.0 µM
  growth inhibition: 40%
[13]; at 1.2 µM
  growth inhibition: 1%
[13]; at 3.7 µM
  growth inhibition: -2%
[13]; at 11.0 µM
  growth inhibition: 0%
[13]; at 33.0 µM
  growth inhibition: 27%
[13]; at 100.0 µM
  growth inhibition: 48%
[15]; [16]
  growth inhibition: -100%
[15]; [17]
  growth inhibition: 71% (active)
[15]; at 50.0 µM
  growth inhibition: 76.8% (active)
[14]; at 1.2 µM
  growth inhibition: 0%
[14]; at 3.7 µM
  growth inhibition: 1%
[14]; at 11.0 µM
  growth inhibition: 3%
[14]; at 33.0 µM
  growth inhibition: 9%
[14]; at 100.0 µM
  growth inhibition: 43%
